Consider nine compounds from PubChem BioAssay.

The source made the active and inactive calls. Unless noted, no rule for the calls is given here.

Assay [1] can be described thus: resazurin metabolic signal in HepG2 cells – cell-based, resazurin fluorescence, 24 h, PK04 Diversity Set, profiling panel (AID 1172). As to conditions: HepG2 viability, higher = more signal.
Assay [2] can be described thus: budding yeast growth changes without added modifier – OD600, strain BY4716, 24 h, basal condition, primary screen (AID 1173). The note with it: S. cerevisiae BY4716 growth, OD600, 24 h; higher = more signal, called active from +8 up or from −8 down.
A short description of assay [3]: viability profiling in MM1S myeloma cells – cell-based, resazurin fluorescence, basal, 24 h, PK04 Diversity Set, profiling panel (AID 1174).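 Also: MM1S multiple myeloma cell line.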 The note with it: higher = more signal, called active from +8 up or from −8 down. For orientation: The colour change of resazurin is a common sign of viable cells or microbes.
Assay [4] concerns the target Dihydroorotate dehydrogenase (quinone), mitochondrial (Plasmodium falciparum (isolate 3D7)) (UniProt Q08210). The experiment in a line: inhibition of P. falciparum DHODH – biochemical, C-terminal His tag, absorbance 600 nm, primary screen (AID 1175).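 Also: recombinant parasite enzyme with a five histidine tag at its C terminus.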 The note with it: PfDHODH enzyme, DCIP absorbance 600 nm; higher = more signal, called active from +8 up or from −8 down.

Assay [5] in a line: inhibition of PAO1 biofilm formation – strain PAO1, LB-PBS medium, absorbance 600 nm, primary screen (AID 1176). As to conditions: P. aeruginosa PAO1 growth/biofilm, A600, 12 h; higher = more signal.
A short description of assay [6]: growth modulation of vineyard yeast isolate – strain RM11-1a, OD600, basal, 24 h, primary screen (AID 1177).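 Also: cultures grown under basal conditions with no added stressor.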 The note with it: S. cerevisiae RM11-1a growth, OD600, 24 h; higher = more signal, called active from +8 up or from −8 down.
Assay [7] is described as follows: growth of efflux-deficient E. coli DRC39 – strain DRC39, OD650, 24 h, E. coli filamentation inducers, primary screen (AID 1178).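 Also: growth measured as culture turbidity by optical density at 650 nm.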 As to conditions: E. coli DRC39 acrAB, higher = more signal, called active from +8 up or from −8 down.
A short description of assay [8]: growth of efflux-deficient E. coli DRC39 – strain DRC39, OD650, 48 h, E. coli filamentation inducers, primary screen (AID 1179).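 Also: screen aims at cell division blockers that make cells filament.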 As to conditions: E. coli DRC39 delta-acrAB growth, higher = more signal, called active from +8 up or from −8 down.
The nature of assay [9]: viability profiling in RPMI8226 myeloma cells – cell-based, resazurin fluorescence, basal, 24 h, PK04 Diversity Set, profiling panel (AID 1180).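 Also: RPMI8826 multiple myeloma cell line at 5000 cells per well.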 As to conditions: higher = more signal.
Assay [10] addresses E3 ubiquitin-protein ligase XIAP (Homo sapiens) (UniProt P98170). The experiment in a line: small molecules binding XIAP protein – biophysical, small-molecule microarray, fluorescence 635 nm, primary screen (AID 1181).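 Also: score merges 667 nm emission and signal to noise over triplicate slides.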 The note with it: higher = more signal.
In assay [11] the test system is XIP peptide (Xip251-270) binding. The experiment in a line: XIP fragment 251-270 binding compounds – biochemical, small-molecule microarray, fluorescence 635/667 nm, 0.1 µg/mL protein, primary screen (AID 1182). The note with it: fluorescent protein binding, 635 nm, higher = more signal, called active from +8 up or from −8 down.
The test system of another assay is XIP peptide (Xip251-270). The assay can be described thus: compounds binding XIP fragment 251-270 – biochemical, small-molecule microarray, fluorescence 635/667 nm, 0.5 µg/mL protein, primary screen (AID 1183). As to conditions: fluorescence 635 nm, higher = more signal.
The nature of assay [12]: blood-stage malaria parasite viability loss – strain 3D7, DAPI fluorescence, 100 nL, primary screen (AID 1184).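 Also: parasites grown inside human red blood cells in medium with human serum.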 As to conditions: P. falciparum 3D7 growth, 3 d, higher = more signal.
Assay [13] has as its target Homeobox protein Hox-A13 (Mus musculus) (UniProt Q62424). The assay can be described thus: disruptors of Hoxa13 oligonucleotide interaction – biochemical, fluorescence polarization, labeled oligonucleotide, primary screen (AID 1185). The note with it: Hoxa13:DNA binding, 15 min, higher = more signal, called active from +8 up or from −8 down.
A short description of assay [14]: blockers of DNA damage checkpoint Chk1 activation – imaging, HeLa, hydroxyurea, phospho-Chk1 antibody, percent positive cells, primary screen (AID 1186). As to conditions: hydroxyurea-induced phospho-Chk1 immunofluorescence imaging, higher = more signal.
Assay [15] is described as follows: blockers of DNA damage checkpoint Chk1 activation – imaging, HeLa, hydroxyurea, phospho-Chk1 nuclear intensity, primary screen (AID 1187). The note with it: hydroxyurea-induced phospho-Chk1 immunofluorescence imaging, higher = more signal.

Sequence of E3 ubiquitin-protein ligase XIAP (Homo sapiens) (P98170 whole entry, looked up, the tested form may be a part): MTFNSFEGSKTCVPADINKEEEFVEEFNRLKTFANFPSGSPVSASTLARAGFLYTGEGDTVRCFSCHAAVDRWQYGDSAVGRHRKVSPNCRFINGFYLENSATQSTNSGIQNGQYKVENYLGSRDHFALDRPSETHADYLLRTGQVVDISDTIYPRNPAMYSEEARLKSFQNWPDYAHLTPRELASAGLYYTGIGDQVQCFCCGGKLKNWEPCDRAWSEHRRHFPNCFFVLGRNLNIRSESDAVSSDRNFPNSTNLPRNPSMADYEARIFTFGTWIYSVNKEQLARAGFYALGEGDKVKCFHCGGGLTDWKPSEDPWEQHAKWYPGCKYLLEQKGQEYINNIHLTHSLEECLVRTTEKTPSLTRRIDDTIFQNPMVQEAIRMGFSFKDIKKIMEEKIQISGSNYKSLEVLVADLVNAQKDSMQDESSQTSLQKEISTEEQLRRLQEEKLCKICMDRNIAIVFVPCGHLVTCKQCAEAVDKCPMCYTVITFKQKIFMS
Sequence of Homeobox protein Hox-A13 (Mus musculus) (Q62424 whole entry, looked up): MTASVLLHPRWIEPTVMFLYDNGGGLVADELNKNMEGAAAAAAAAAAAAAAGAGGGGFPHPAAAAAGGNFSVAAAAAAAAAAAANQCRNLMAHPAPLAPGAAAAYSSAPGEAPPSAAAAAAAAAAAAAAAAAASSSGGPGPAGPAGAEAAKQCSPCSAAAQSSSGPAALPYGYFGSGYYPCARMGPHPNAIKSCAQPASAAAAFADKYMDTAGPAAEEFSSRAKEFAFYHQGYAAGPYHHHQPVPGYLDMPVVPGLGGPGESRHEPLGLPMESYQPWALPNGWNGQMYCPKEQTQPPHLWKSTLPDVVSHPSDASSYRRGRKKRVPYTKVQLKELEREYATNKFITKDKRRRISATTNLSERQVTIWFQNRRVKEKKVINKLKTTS
Sequence of Dihydroorotate dehydrogenase (quinone), mitochondrial (Plasmodium falciparum (isolate 3D7)) (Q08210 whole entry, looked up): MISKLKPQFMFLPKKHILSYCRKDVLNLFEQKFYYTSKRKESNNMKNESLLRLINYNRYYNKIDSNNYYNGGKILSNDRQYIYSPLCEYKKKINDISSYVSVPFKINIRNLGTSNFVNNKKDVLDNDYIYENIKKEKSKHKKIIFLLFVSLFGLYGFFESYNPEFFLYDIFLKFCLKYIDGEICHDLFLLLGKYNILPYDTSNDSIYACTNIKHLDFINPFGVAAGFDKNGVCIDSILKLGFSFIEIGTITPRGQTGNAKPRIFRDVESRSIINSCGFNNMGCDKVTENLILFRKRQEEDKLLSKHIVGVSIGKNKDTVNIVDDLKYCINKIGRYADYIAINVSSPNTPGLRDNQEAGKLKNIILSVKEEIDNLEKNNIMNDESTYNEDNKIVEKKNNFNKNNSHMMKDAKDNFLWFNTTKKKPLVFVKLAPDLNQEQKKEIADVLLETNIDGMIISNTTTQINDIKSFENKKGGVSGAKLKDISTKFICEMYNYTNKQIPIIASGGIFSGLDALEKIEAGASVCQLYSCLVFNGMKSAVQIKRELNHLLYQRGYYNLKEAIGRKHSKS

In the case of `COCCOC(=O)N1C(=O)[C@@]2(c3cc(C#Cc4ccc(OC)cc4)ccc31)[C@H](c1ccc(O)cc1)N1[C@H](c3ccccc3)[C@H](c3ccccc3)OC(=O)[C@H]1[C@@H]2C(=O)Nc1nc2ccccc2s1`, the z-score in assay [1] is -0.719; in assay [2] it was -0.442 (inactive); in [3] it was -0.72 (inactive); in assay [5] it was 0.819 (inactive); in assay [6], 0.363 (inactive); in [7], -0.184 (inactive). The z-score was -0.0404 (inactive) in assay [8]; -0.61 in assay [9]; -0.0098 in [12]; -0.183 (inactive) in assay [13]; -0.233 (inactive) in assay [14]; -0.215 (inactive) in assay [15]. In addition, the composite z-score in assay [4] was -0.455 (inactive); in assay [10] it was 0.0345; in assay [11], 0.691 (inactive); in the assay on XIP peptide (Xip251-270), 0.641.
Consider `CC(=O)Nc1cc(Br)ccc1C(=O)NCc1ccccc1`, for which the z-score in assay [1] was 0.184; in assay [2] it was -8.91 (active); in assay [3] it was -0.292 (inactive); in assay [5] it was -0.131 (inactive); in [6] it was -0.294 (inactive); in assay [7], 0.0344 (inactive). Also, the z-score in assay [8] is -0.785 (inactive); in assay [9] it was -0.108; in assay [12], 1.3; in assay [13] it was -0.77 (inactive); in [14] it was 0.0852 (inactive); in [15], 0.516 (inactive). Further, the composite z-score in assay [4] is 0.663 (inactive); in [10], -0.157; in assay [11] it was 0.137 (inactive); in the assay on XIP peptide (Xip251-270) it was 0.201.
Turning to `C=CCC(OC(C)=O)[C@@H]1[C@@H](N(Cc2ccc(-c3cccc(C(F)(F)F)c3)o2)C(=O)Cc2ccc(OC)cc2)c2cc(OCCCO)ccc2N1C(=O)c1ccc2ccccc2c1` (some centres undefined), the z-score in assay [1] was -0.29; in assay [2] it was -1.44 (inactive); in [3], 0.598 (inactive); in assay [5], -0.841 (inactive); in assay [6] it was 0.0979 (inactive); in assay [7], 0.751 (inactive). Also, the z-score in assay [8] is 0.489 (inactive); in assay [9] it was 0.187; in [12], -2.16; in assay [13] it was -2.43 (inactive); in assay [14], 0.171 (inactive); in assay [15] it was 0.284 (inactive). Further, the composite z-score is 0.165 (inactive) in assay [4], 0.144 in [10], 0.397 (inactive) in [11] and 0.0642 in the assay on XIP peptide (Xip251-270).
Consider `CCCCC(=C=CC[C@@H](O)c1ccc(CO)o1)CCO`, for which the z-score was 1.15 in [1]; -0.205 (inactive) in assay [2]; -0.438 (inactive) in assay [3]; 0.838 (inactive) in assay [5]; 0.175 (inactive) in [6]; 1.54 (inactive) in assay [7]. The z-score in assay [8] was 1.12 (inactive); in assay [9] it was 1.22; in assay [12], 0.0728; in [13] it was -4.16 (inactive); in [14] it was -0.364 (inactive); in [15], -0.13 (inactive). Also, the composite z-score in assay [4] was -0.594 (inactive); in assay [10], 0.128; in assay [11] it was 0.54 (inactive); in the assay with XIP peptide (Xip251-270) it was 0.218.
`NCCCCCCNC(=O)[C@H]1C[C@H]2C(=O)N[C@@H](Cc3ccccc3)C(=O)N2[C@H]1c1cccc(OCCO)c1`: the z-score in assay [1] is -2.77; in assay [2] it was -0.669 (inactive); in assay [3] it was 1.51 (inactive); in [5] it was -0.627 (inactive); in [6], 0.262 (inactive); in assay [7], 0.968 (inactive). For the same compound, the z-score in assay [8] is 0.846 (inactive); in assay [9], 1.06; in assay [12], -0.516; in assay [13], -3.36 (inactive); in [14], -0.182 (inactive); in assay [15] it was -0.25 (inactive). Moreover, the composite z-score in assay [4] was 1.18 (inactive); in assay [10], 0.081; in [11], 1.16 (inactive); in the assay on XIP peptide (Xip251-270), 0.834.
In the case of `COC(=O)[C@@]1(Cc2ccc(F)cc2)[C@H]2c3cc(C(=O)N(C)C)n(Cc4cc(C)n(C)n4)c3C[C@H]2CN1C(=O)c1ccccc1`, the z-score is -0.806 in assay [1]; -0.169 (inactive) in assay [2]; -0.943 (inactive) in assay [3]; 0.495 (inactive) in assay [5]; -0.0352 (inactive) in assay [6]; -0.431 (inactive) in assay [7]. Besides, the z-score in [8] is -0.851 (inactive); in assay [9], -0.856; in assay [12] it was -0.358; in [13] it was -1.42 (inactive); in [14], 0.669 (inactive); in assay [15], 0.333 (inactive). The composite z-score was -0.368 (inactive) in assay [4], 0.473 in assay [10], 0.537 (inactive) in assay [11] and 0.801 with XIP peptide (Xip251-270).
As to `OCC1C=C(/C=C/c2ccccc2)CN1Cc1ccccc1Br` (centres undefined), the z-score was 0.233 in assay [1]; -9.92 (active) in assay [2]; -0.813 (inactive) in [3]; -0.0461 (inactive) in assay [5]; -0.877 (inactive) in assay [6]; 1.79 (inactive) in assay [7]. For the same compound, the z-score in assay [8] is 0.183 (inactive); in assay [9], -0.589; in assay [12] it was -0.982; in [13] it was -2.19 (inactive); in assay [14] it was -0.449 (inactive); in assay [15], -0.283 (inactive). Also, the composite z-score in assay [4] was -0.0313 (inactive); in [10] it was -0.122; in [11] it was 1.74 (inactive); in the assay with XIP peptide (Xip251-270), 0.698.
Take `CC1CC/C=C\[C@H]2OC34C=CCN(Cc5ccccc5)C(=O)[C@H]3N(C(C)CO)C(=O)[C@@H]4C2C(=O)O1` (some centres undefined): the z-score in assay [1] is 0.36; in [2], -1.39 (inactive); in [3] it was 0.678 (inactive); in [5], -0.525 (inactive); in assay [6], -0.0642 (inactive); in assay [7], 0.492 (inactive). Moreover, the z-score in assay [8] was 1 (inactive); in assay [9] it was 0.233; in [12], -0.562; in assay [13] it was -5.87 (inactive); in assay [14] it was -0.682 (inactive); in assay [15], -0.602 (inactive). The composite z-score in [4] is -0.166 (inactive); in [10] it was 0.0772; in assay [11] it was -0.49 (inactive); in the assay on XIP peptide (Xip251-270), 0.0057.
Regarding `COc1cc2c(cc1O)C(c1cccs1)N(Cc1ccc([N+](=O)[O-])o1)CC2` (centres undefined), the z-score was -0.302 in [1]; -2.05 (inactive) in assay [2]; 0.278 (inactive) in [3]; 0.723 (inactive) in assay [5]; -1.14 (inactive) in [6]; -0.107 (inactive) in assay [7]. The z-score in [8] is 1.19 (inactive); in assay [9], -0.182; in [12], -0.316; in assay [13] it was -6.24 (inactive); in [14], -0.334 (inactive); in assay [15] it was -0.445 (inactive). For the same compound, the composite z-score in assay [4] was -4.93 (inactive); in [10], -0.102; in [11] it was 0.243 (inactive); with XIP peptide (Xip251-270) it was 0.947.
